Data from ChEMBL document CHEMBL3988442, “University of Dundee, Small-Polar-MMV Screening Library” (2021).

Molecular target: AMP-activated protein kinase, AMPK (Homo sapiens) (UniProt P54646+O43741+P54619+Q9UGJ0+Q9Y478+Q13131+Q9UGI9)
Assay: AMP-dependent Kinase enzyme assay. An in vitro enzyme assay that detects ADP turnover that is directly proportional to AMPK activity. This uses naive AMPK that is activated during the assay with MK-8722
Format: functional
Design: scale not given: direction of the effect not stated beside the values
Conditions: 30 µM

Compound	Percent Effect [%]
N#Cc1ccc(CN(CC(N)=O)Cc2cccc(F)c2)cc1	-6
Nc1nc(CC(=O)N2CCCC(CCc3cccc(F)c3)C2)cc(=O)[nH]1 (stereo not given)	-9.77
CC(C(=O)Nc1cccc(F)c1)N(C)CCN1CCOCC1 (stereo not given)	0.543
COC(=O)CCN(C)C(=O)c1csc(Cc2ccccc2F)n1	-2.56
O=C(O)CC(CC(=O)N(Cc1ccsc1)C1CC1)c1cccs1 (stereo not given)	-2.55
N#Cc1c(N)nc2c(c1-c1c[nH]nc1C1CCCCC1)COCC2	42.5
COc1ccnc(CNc2nc(C)nc3ccsc23)c1	-0.808
CC(C(=O)NCc1ccc(F)cc1)N(C)CCN1CCOCC1 (stereo not given)	2.87
c1cn(-c2nccnc2C2CCCN(C3CCOCC3)C2)cn1 (stereo not given)	10.1
CC(C)[C@H]1CN(Cc2ccccn2)C[C@@H]1NC(=O)CCS(C)(=O)=O	9.37
O=C(c1cnccn1)N1CCCC(C2=Nc3ccccc3S(=O)(=O)N2)C1 (stereo not given)	22
CCc1nc(C)c(CC(=O)N2CCC3(CC2)OCCCC3O)c(=O)[nH]1 (stereo not given)	2.99
CN(CC(O)C(F)(F)F)C(=O)Nc1cccc(C(F)F)c1 (stereo not given)	-0.316
COc1ccc(CCN(C)C(=O)CN2C(=O)OC[C@@H]2C(C)C)cc1OC	4.03
Cc1nccn1[C@@H]1CC[C@@H](N(C)S(=O)(=O)c2ccc(F)cc2)[C@H]1O	27.2
COCCOCC1CCN(C(=O)c2ccc3[nH]cnc3c2)C1 (stereo not given)	-11.9
NC(=O)C1CCN(c2ccc(C(=O)N3CCc4ccccc43)cn2)C1 (stereo not given)	6.03
CN1CCCC(c2nccnc2-c2cccc(C(F)(F)F)c2)C1 (stereo not given)	26.4
CC(C)Oc1cc(N2CCN(Cc3ccsc3)C(CCO)C2)nc(N)n1 (stereo not given)	-13.7
Cc1cc(N2CCC3(CCCN(CCO)C3=O)C2)nc2ccccc12 (stereo not given)	9.84
